# VP16 counter – VP16 counterscreen qHTS for inhibitors of ROR gamma transcriptional activity; Drosophila S2 Gal4-VP16 UAS-luciferase, luminescence, 20 h; hit rate 3.5% among 310,000; Potency, µM (series often up to 53.6 µM), without a hit: top-dose activity, negative = inhibition, most hits filed as inhibitors;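 note: Gal4-VP16 expression switched on by copper sulfate through the metallothionein promoter; potency is the fitted concentration of half-maximal effect; % is set by controls: 0 for no effect and ±100 for the full control effect; nearly all actives have a fitted effect of over 50% in size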
# TRPV1 agonist – HTS Assay for Compounds that Act as Agonists of the Vanilloid Receptor 1; hit rate 0.19% among 320,000; activation, % at 8.33 µM; Transient receptor potential cation channel subfamily V member 1 (Homo sapiens), Q8NER1; TRPV1-expressing cells, Fluo-8 calcium influx, agonist mode; in the data active = activation above about 80%; inconclusive = between about 30% and that limit; note: 0% is about no effect
#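 Cells expressing TRPV1 were dye-loaded with Fluo-8 and read kinetically: 10 s baseline, 3 min after compound (agonist portion), then 2 min after EC20 capsaicin (allosteric enhancer portion). Calcium-bound dye fluorescence at 480/520 nm.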
# uPA surface inh – qHTS for Inhibitors of Cell Surface uPA Generation; cell surface uPA generation assay, qHTS; Potency, µM (titrated, usually from 38.3 µM), without a hit: at the top dose activity change, negative = inhibition, most hits filed as inhibitors; hit rate 0.31% among 330,000; AID 540303, 2011; active = well fitted inhibition curve with a large enough effect; inconclusive = small, poorly fitted or top-dose-only effect; inactive = no such curve, though single readings can be large or run the other way; tested in mouse RAW 264.7 cells; note: potency is the fitted concentration of half-maximal effect; % is set by controls: 0 for no effect and ±100 for the full control effect; nearly all actives have a fitted effect of over 55% in size
# RORgamma inh – qHTS for inhibitors of ROR gamma transcriptional activity; Drosophila S2 Gal4-RORgamma UAS-luciferase reporter, 20 h; Potency, µM (highest dose often 53.6 µM), for the others: top-dose activity change, negative = inhibition, usual class: inhibitors; Nuclear receptor ROR-gamma (Mus musculus), P51450; hit rate 5.4% among 310,000; note: potency is the fitted concentration of half-maximal effect; % is set by controls: 0 for no effect and ±100 for the full control effect; nearly all actives have a fitted effect of over 60% in size
# Target sequence (P51450 whole entry, looked up, the tested form may be a part): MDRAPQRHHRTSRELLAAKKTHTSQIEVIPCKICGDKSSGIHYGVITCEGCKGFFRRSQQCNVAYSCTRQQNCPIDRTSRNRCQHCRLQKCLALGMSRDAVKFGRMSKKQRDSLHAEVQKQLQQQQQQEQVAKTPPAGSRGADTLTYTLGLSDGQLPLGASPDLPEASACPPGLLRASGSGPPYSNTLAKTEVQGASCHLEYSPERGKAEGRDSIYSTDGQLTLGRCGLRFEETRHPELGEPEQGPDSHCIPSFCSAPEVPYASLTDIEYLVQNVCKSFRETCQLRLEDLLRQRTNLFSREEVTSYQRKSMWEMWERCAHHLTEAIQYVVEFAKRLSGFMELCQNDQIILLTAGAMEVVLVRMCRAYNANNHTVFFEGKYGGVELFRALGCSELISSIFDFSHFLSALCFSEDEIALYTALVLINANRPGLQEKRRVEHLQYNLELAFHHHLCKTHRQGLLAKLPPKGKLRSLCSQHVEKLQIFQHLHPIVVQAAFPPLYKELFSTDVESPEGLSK
#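 Drosophila Schneider cells stably carrying a metallothionein-driven Gal4 DBD–ROR gamma fusion and a UAS-Photinus luciferase reporter were exposed to compound for 1 hr, then induced with copper sulfate (700 uM final) for 20 hr at ambient temperature before luminescence reading.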
# TRPV1 PAM – HTS Assay for Compounds that Act as Potentiators of the Vanilloid Receptor 1; TRPV1-expressing cells, Fluo-8 calcium influx, capsaicin EC20 potentiation; Transient receptor potential cation channel subfamily V member 1 (Homo sapiens), Q8NER1; potentiation, % at 8.33 µM; hit rate 0.02% among 320,000; AID 540277, 2011; in the data active = potentiation above about 80%; inconclusive = between about 30% and that limit; note: 0% is about no effect
#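 TRPV1-expressing cells were cultured overnight at 35.5C and loaded with Fluo-8 calcium dye for 40 to 90 min at room temperature. After a 10 s baseline, compound was added and calcium influx was read kinetically for 3 min (ex 480/em 520 nm).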
# An asterisk follows results filed as active; ? = inconclusive; / = no result shown; [ ] = another dose, or the depositor's remark. Sampled rows, rich in hits. Any-hit rate of the full collection: about 5.8%. Unless noted, calls come from the whole dose curve; as a rule, active = well fitted curve in the direction sought with a large enough effect; inconclusive = small, poorly fitted or top-dose-only effect, or another doubt; inactive = no such curve, though single readings can be large; an effect the other way counts as inactive or inconclusive.
SMILES,VP16 counter,TRPV1 agonist,uPA surface inh,RORgamma inh,TRPV1 PAM
Cc1nc(SCC(=O)Nc2cccc(Cl)c2)n[nH]1,4%,-2,-2%,0%,3
CC(C)(C)n1nnnc1C(c1cccnc1)N(Cc1ccccc1)Cc1cccs1 (stereo unspecified),?,?,-3%,?,-6
O=[N+]([O-])c1ccc(O)c(/C=N/n2c(-c3ccccc3)n[nH]c2=S)c1,?,-3,-8%,?,3
CCOC(=O)c1sc(NC(=O)CCc2ccc(OC)cc2)nc1C,-22%,-2,3%,0%,12
O=C(N/N=C(\c1ccccc1)c1ccccn1)c1cccc([N+](=O)[O-])c1,-13%,28,?,0.45µM*,-5
C(=Cc1cccnc1)c1ccncc1,/,/,-2%,/,/
CN(C)c1nc(Nc2ccc(F)cc2)nc(Oc2ccc(F)cc2)n1,-13%,23,-25%,57%,-7
Cc1cc(C)nc(N/N=C/c2cc(Br)ccc2O)n1,18µM*,2,1%,3.2µM*,4
COC(=O)CSc1nc(N)c2c3c(sc2n1)CCCC3,5%,8,-2%,?,0
Cc1ccc(-c2nc(-c3ccccn3)no2)cc1Cl,5.6µM*,?,-11%,3.5µM*,-17
NCCCCCCCCCCNCCCN,10%,/,/,-5%,/
COc1ccccc1/C=C/C(=O)Nc1cccc(C(C)=O)c1,?,?,1%,-15%,-1
COc1ccc(-c2cc(C(F)F)n3ncc(C(=O)Nc4cccc(S(=O)(=O)N5CCOCC5)c4)c3n2)cc1,-24%,-2,1%,-13%,5
O=C(CSc1cccc[n+]1[O-])CSc1cccc[n+]1[O-],?,4,1%,4µM*,9
Cc1cccc(NC(=S)N(CCN2CCOCC2)Cc2ccccc2F)c1,-69%,-6,2%,13µM*,?
C=CCN1C(c2ccc(Br)cc2)=CS/C1=C(\C#N)c1nnc(N2CCOCC2)n1-c1ccccc1,/,/,4%,/,/
O=C(Nc1nc2ccccc2[nH]1)c1ccccc1F,1.8µM*,11,-8%,0.71µM*,7
CCCC(=O)OCCNc1cc(Sc2nc3ccccc3[nH]2)c2nonc2c1[N+](=O)[O-],3.2µM*,2,-4%,2.8µM*,16
Cc1ccc(NC(=S)N/N=C2\CCCCC2C)cc1 (stereo unspecified),0%,1,/,?,-7
COc1ccc(-c2nc3ccccc3c(=O)n2CCOc2c(C)cccc2C)cc1,1%,1,6%,-1%,4
CC(C)c1nnc(NC(=O)CS(=O)(=O)Cc2ccccc2)s1,10%,-2,2%,-18%,8
CCn1ncc(Cl)c1C(=O)NC(=S)Nc1c(C)cc(C)cc1[N+](=O)[O-],13µM*,10,1%,1.3µM*,6
CCOc1ccc2c(c1)c(N=NC(N)=S)c(O)n2C,7.1µM*,-2,4%,?,-9
CCC(C)c1cc([N+](=O)[O-])cc([N+](=O)[O-])c1OC(C)=O (stereo unspecified),1%,/,/,-11%,/
CCC(C)c1ccccc1NC(=O)c1cccnc1 (stereo unspecified),11%,/,/,11µM*,/
SMILES,VP16 counter,TRPV1 agonist,uPA surface inh,RORgamma inh,TRPV1 PAM
NC(=O)C1CCN(C(=O)COc2ccc3ccccc3c2Br)CC1,?,?,1%,1.8µM*,-21
Cc1ccc(OCCSc2ncnc3sc(C)c(C)c23)cc1C,-15%,0,12%,11µM*,8
CCN(CC)C(=S)SC1CCCCN(C(=O)c2ccccc2)C1=O (stereo unspecified),-2%,/,4%,-26%,/
O=C(N/N=C1/C[C@@H](O)[C@@H](O)[C@@H]2[C@@H]3C(=O)N(Cc4ccccc4)C(=O)[C@H]3CC[C@H]12)OCc1ccccc1,-6%[10 µM],/,/,3%[10 µM],/
Cc1ccc(N/C(SCc2ccccc2C)=C(/C#N)C(=O)NCc2ccco2)cc1C,-3%,28,/,-29%,-6
CC(=O)c1cn(CCOc2ccccc2C)c2ccccc12,4.5µM*,3,5.6µM*,?,9
COc1ccc(N(C)S(=O)(=O)c2ccc(Cl)c(C(=O)NNC(=O)c3ccccc3O)c2)cc1,/,0,-5%,/,7
COc1cc(OC)c2cc(C(=O)N/N=C/c3cccc(OC)c3O)[nH]c2c1,4.5µM*,-2,-14%,2.2µM*,7
CCN1C(=O)[C@@H]2[C@H]3C(=CC[C@@H]2C1=O)C1(OCCCO1)[C@H]1O[C@@H]1[C@H]3O,10%[10 µM],/,/,15%[10 µM],/
CNc1ccc(Cl)nn1,1%,-3,1%,3%,9
C=C(CC)C(=O)c1ccc(OCC(=O)O)c(Cl)c1Cl,?,14,4.5µM*,?,20
Cc1cccc(OC(C)C(=O)Nc2nc(-c3ccncc3)cs2)c1 (stereo unspecified),/,4,3%,/,-2
O=C(CCl)N(c1ccccc1)C1CCS(=O)(=O)C1 (stereo unspecified),?,0,-12%,18µM*,9
COc1ccc(/C=C\C(=O)Oc2cccc(/C=N/NC(=O)Cc3ccc(OC)c(OC)c3)c2)cc1,13µM*,9,-4%,-28%,4
CCc1cccc2nc3c(c([Si](C)(C)C)c12)Cn1c-3cccc1=O,1%,/,/,42%,/
Cc1cccc(NC(=S)N2CCN(c3ccccc3F)CC2)c1C,10µM*,15,-5%,8.9µM*,-19
O=C(N/N=C/c1cc(Br)cs1)c1ccccc1[N+](=O)[O-],7.9µM*,0,-2%,5.6µM*,-3
CC(=O)/C=C(\C)Nc1ccccc1O,-3%,-3,7.9µM*,-11%,-7
Cc1onc(-c2c(Cl)cccc2Cl)c1C(=O)N/N=C(\N)COc1ccc(Cl)cc1,0.5µM*,-2,-12%,0.45µM*,-16
CNC(=O)c1cc2c(=O)n3cc(C)ccc3nc2n(Cc2ccco2)c1=N,?,0,/,11µM*,-3
CCOC(=O)Cc1cc(=O)n2[nH]c(C)c(-c3ccc(Cl)cc3)c2n1,?,-2,-24%,11µM*,14
CC1(C)CC(=O)C2=C(C1)NC(Nc1nc3ccccc3o1)=NC2c1ccccn1 (stereo unspecified),1.1µM*,0,2%,3.5µM*,17
CC(NC(=O)Cn1cc([N+](=O)[O-])cn1)c1ccc(C(C)(C)C)cc1 (stereo unspecified),/,/,5%,/,/
O=S(=O)(Nc1cccc2cccnc12)c1ccccc1Br,/,16,/,/,10
Cc1cccc(N2CCN(C(=O)CCC(=O)N3CC(C)Oc4ccccc43)CC2)c1C (stereo unspecified),-1%,0,1%,?,-15
N#Cc1ccc(CN2CCC3(CC2)CCN(C(=O)c2csnn2)CC3)cc1,-9%,/,/,-7%,/
